Among the data in ChEMBL document CHEMBL1157539, “Thousands of chemical starting points for antimalarial lead identification” (Nature, 2010) are Inhibition values, retold here.

Common to all, as to format: functional
For experiment [1], the system named is Plasmodium falciparum. Kind of experiment: GSK_TCMDC: Inhibition of Plasmodium falciparum 3D7 in whole red blood cells, using parasite LDH activity as an index of growth. Test compounds present at 2uM.
For experiment [2], the system named is Plasmodium falciparum. Put plainly: GSK_TCMDC: Inhibition of Plasmodium falciparum Dd2 in whole red blood cells, using parasite LDH activity as an index of growth. Test compounds present at 2uM.
Another experiment concerns HepG2. Put plainly: GSK_TCMDC: Percent inhibition of human HepG2 cell line. Test compounds present at 10uM.

Take `Nc1nc(N)c2cc(CNc3ccc(Cl)c(Cl)c3)ccc2n1`: the Inhibition in the experiment on Plasmodium falciparum [1] is reported as 93%; in the experiment with Plasmodium falciparum [2], 55%; with HepG2 it was 62%.
As for `CCCCCCCNc1cc(C)nc2ccc(OC)cc12.Cl`, the Inhibition in the experiment with Plasmodium falciparum [1] is 100%; in the experiment on Plasmodium falciparum [2], 100%; in the experiment on HepG2, 30%.
Take `CC(C)(C)c1ccc(S(=O)(=O)Nc2cc(Cl)ccc2Cn2ccc(N3CCNCC3)nc2=O)cc1.O=C(O)C(F)(F)F`: the Inhibition in the experiment on Plasmodium falciparum [1] is 95%; in the experiment with Plasmodium falciparum [2], 74%; with HepG2 it was 0%.
In the case of `Cc1cccc2nc(-c3cccc(-c4cccc(NC(=O)Cc5ccc[n+]([O-])c5)c4)c3)[nH]c12`, the Inhibition was determined as 100% in the experiment on Plasmodium falciparum [1], 99% in the experiment on Plasmodium falciparum [2] and 0% in the experiment on HepG2.
Turning to `O=C(NC1CCN(Cc2cccc(C(F)(F)F)c2)CC1)c1ccc(-c2cccc(Cl)c2)s1.O=C(O)C(F)(F)F`, the Inhibition with Plasmodium falciparum [1] came out at 89%; in the experiment on Plasmodium falciparum [2], 33%; with HepG2 it was 26%.
The corresponding values for `CC(=O)c1c[nH]c2ccc(/C=C/C(=O)NC3CCC(CCN4CCc5ccc(C#N)cc5CC4)CC3)cc12.Cl` (stereo not given) are 100%, 98% and 11%.
The corresponding values for `CN1CCC(Oc2ccc(CN3CC[C@H](NC(=O)c4ccc(Cl)c(Cl)c4)C3)c3ccccc23)C1.O=C(O)C(F)(F)F` (stereo not given in full) are 100%, 82% and 52%.
For `O=C(/C=C/c1ccc(Cl)c(Cl)c1)NCCCCCN1CCC(NC(=O)c2ccc(F)cc2F)CC1` the same measures were 96%, 11% and 17%.
For `CN(C)CCN(C)Cc1cccc(-c2ccc3c(Nc4cc(O)c(Cl)cc4F)ccnc3c2)c1`, the results for the Inhibition in the experiment on Plasmodium falciparum [1], in the experiment on Plasmodium falciparum [2] and with HepG2 were 100%, 70% and 14%, respectively.
For `O=C(NC(Nc1ccc([N+](=O)[O-])cc1)C(Cl)(Cl)Cl)c1ccc(Cl)cc1` (stereo not given) the same measures were 98%, 94% and 21%.

For orientation: Inhibition means the share of the control response that was lost under treatment. A lower Inhibition goes with a response near the control.
